Reference: the supplement of paper PMC10338343
± gives the standard deviation.

Assays:
[1] = tested on: MILI (PIWIL2) piRISC loaded with piRNA #1 (26 nt); test: pre-steady-state target cleavage rate (min^-1); guide: piRNA #1 5'p-UGAGGUAGUAGGUUGUAUAGUAUCCA; higher = faster piRNA-guided slicing of the target; conditions: auxiliary factor: 500 nM mouse GTSF1
Method in brief: (§1)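 A transcribed, DNA-blocked target RNA library (0.1 nM) and 1 nM active affinity-purified piRISC bearing one synthetic guide were incubated in HEPES–potassium acetate buffer at 33 °C for 0–8 or 0–960 min, either with or without 500 nM GTSF1 partner protein. Uncleaved targets were sequenced, normalised to depth and to weakly complementary targets, and pooled over three trials, with k3 capped at 0.0001 min^-1. The pre-steady-state cleavage rate was derived with a burst-and-steady-state fit.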

[2] = tested on: EfPiwi piRISC loaded with piRNA #1 (26 nt); test: pre-steady-state target cleavage rate (min^-1); auxiliary factor: 500 nM Ephydatia muelleri Gtsf1; guide: piRNA #1 5'p-UGAGGUAGUAGGUUGUAUAGUAUCCA; MIWI and MILI are mouse PIWI proteins and EfPiwi is from a freshwater sponge; tags in brackets are library labels; higher = faster piRNA-guided slicing of the target
Method in brief: as §1

Row | Sequence | pre-steady-state target cleavage rate [1] | pre-steady-state target cleavage rate [2]
1 | GGAGACCUAACUAUACAACCUACUACCAGA | 0.124 ± 0.035 | 0.00445 ± 0.0031
2 | GGAGACGAUACUAUUCAACCUACAACCUCA | 0.103 ± 0.013 | 0.0024 ± 0.0017
3 | GGAGAGGAUACUAUACAACCUACUAGCUCA | 0.0627 ± 0.012 | 0.00484 ± 0.0019
4 | GGAGUGGAUACUAUACAUCCAACUACCUCA | 0.00718 ± 0.0021 | 0.00457 ± 0.0019
5 | GGAGACGAUACUAUACAUCCAACUACCUCA | 0.00801 ± 0.0028 | 0.00562 ± 0.0029
6 | GGAGACGAUACUAUACAACCAACUACCACA | 0.00835 ± 0.0032 | 0.00406 ± 0.003
7 | GGAGUGGAUACUAUACAUCCUAGUACCUCA | 0.103 ± 0.019 | 0.00411 ± 0.0015
8 | GGAGUGGAUACUAUACAACCCACUACCUCA | 0.0174 ± 0.0024 | 0.00487 ± 0.0019
9 | GGAGAGCAUAGUAUACAACCUACUACCUCA | 0.0921 ± 0.0087 | 0.0077 ± 0.0045
10 | GGAGACCAUACUAUACAACUACUACCUCA | 0.0423 ± 0.0075 | 0.00486 ± 0.0035
11 | GGAGACGAUAGUAUACAACCUACUACCUGA | 0.113 ± 0.017 | 0.0032 ± 0.0023
12 | GGAGACCUAUGUAGUACAACCUACUACCUCA | 0.00758 ± 0.0032 | 0.00368 ± 0.0031
13 | GGAGUGGAUACUAUACAAUCUACUACCUCA | 0.127 ± 0.009 | 0.105 ± 0.038
14 | GGAGACCUUACUAUACAAGCUACUAGCUCA | 0.0972 ± 0.02 | 0.00451 ± 0.0043
15 | GGAGACGUUACUAUACAACCAACUACCUCA | 0.0041 ± 0.002 | 0.00407 ± 0.0025
16 | GGAGACCAUACUAUACAAGCUACUUCCUCA | 0.193 ± 0.016 | 0.00551 ± 0.0027
17 | GGAGACGAUACUAUACAAUCUACUACCUCA | 0.131 ± 0.0093 | 0.00912 ± 0.0039
18 | GGAGAGCUUACUAUACAACCUACUACCUCA | 0.132 ± 0.0097 | 0.0193 ± 0.0089
19 | GGAGACGAUACUAAACUACCUACUACCUCA | 0.24 ± 0.018 | 0.00228 ± 0.0021
20 | GGAGUGGAUACUAUACUACCUACUAGCUCA | 0.0877 ± 0.012 | 0.0027 ± 0.0021
21 | GGAGACCUAACUAUACAACGUACUUCCUCA | 0.0215 ± 0.0078 | 0.00713 ± 0.0049
22 | GGAGAGGAUAGUAUACAACCUAGUACCUCA | 0.0263 ± 0.008 | 0.00231 ± 0.002

Row | Sequence | pre-steady-state target cleavage rate [1] | pre-steady-state target cleavage rate [2]
23 | GGAGAGUGAUACUAUACAACCUACUACCUCA | 0.227 ± 0.016 | 0.171 ± 0.053
24 | GGAGACGAUACUAUACAACCUACUACAUCA | 0.0978 ± 0.015 | 0.0059 ± 0.0024
25 | GGAGAGGAUACUAUACAACCUAUCUACCUCA | 0.128 ± 0.012 | 0.00568 ± 0.0029
26 | GGAGAGGAUACUAUACUACGUACUACCUCA | 0.0192 ± 0.0028 | 0.00407 ± 0.0022
27 | GGAGACCAUACUCUACAACCUACUACCUCA | 0.161 ± 0.018 | 0.00922 ± 0.0037
28 | GGAGACCCUACUAUACAACCUACUACCUCA | 0.207 ± 0.021 | 0.153 ± 0.051
29 | GGAGUGGAUACUAUACUACCUACUACCACA | 0.143 ± 0.013 | 0.0024 ± 0.0017
30 | GGAGUGGAUACUAUACAACCUACUACCCCA | 0.0956 ± 0.016 | 0.00727 ± 0.0025
31 | GGAGACCUAACUACUACAACCUACUACCUCA | 0.107 ± 0.026 | 0.00946 ± 0.0059
32 | GGAGACGAUACUACACAACCUACUACCUCA | 0.203 ± 0.019 | 0.00692 ± 0.0032
33 | GGAGUGGAUACUAUACAACCUACUACCUCG [g2:g26:cont:t1G] | 0.164 ± 0.011 | 0.0718 ± 0.025
34 | GGAGACCUUACUAUACAACCUACUACCCA | 0.0955 ± 0.016 | 0.00518 ± 0.0043
35 | GGAGUGGAUACUAAACAACCAACUACCUCA | 0.007 ± 0.0021 | 0.0031 ± 0.0017
36 | GGAGACGAUACUAUACAACGUACAACCUCA | 0.0345 ± 0.0071 | 0.00279 ± 0.0018
37 | GGAGACGGAUACUAUACAACCUACUACCUCA | 0.234 ± 0.018 | 0.221 ± 0.062
38 | GGAGACGAGACUAUACAACCUACUACCUCA | 0.214 ± 0.034 | 0.0942 ± 0.032
39 | GGAGACCUUACUAUUCAACCUACUACCUCA | 0.15 ± 0.012 | 0.00413 ± 0.0039
40 | GGAGACCAUCACUAUACAACCUACUACCUCA | 0.147 ± 0.021 | 0.0254 ± 0.012
41 | GGAGAGCAUACUAUACAACCUACUUCCUCA | 0.0809 ± 0.025 | 0.00292 ± 0.0021
42 | GGAGACCAUACGUAUACAACCUACUACCUCA | 0.212 ± 0.035 | 0.159 ± 0.064
43 | GGAGACCAUACUAACAACCUACUACCUCA | 0.114 ± 0.019 | 0.00859 ± 0.0041
44 | GGAGACCUUACUUAUACAACCUACUACCUCA | 0.0994 ± 0.014 | 0.00736 ± 0.0041

Row | Sequence | pre-steady-state target cleavage rate [1] | pre-steady-state target cleavage rate [2]
45 | GGAGAGGAUAACUAUACAACCUACUACCUCA | 0.0525 ± 0.0054 | 0.104 ± 0.039
46 | GGAGUGGAGACUAUACAACCUACUACCUCA | 0.212 ± 0.029 | 0.0807 ± 0.031
47 | GGAGUGGAUACAAUACAACCUACAACCUCA | 0.0772 ± 0.01 | 0.00248 ± 0.0013
48 | GGAGUGGAUACUAUACAUCCUACUACCACA | 0.108 ± 0.014 | 0.00415 ± 0.0017
49 | GGAGACCAUACUAUACAACCUACUACCACA | 0.231 ± 0.029 | 0.00574 ± 0.002
50 | GGAGAGGAUACUAUACAACCACUACCUCA | 0.00782 ± 0.0025 | 0.00549 ± 0.0026
51 | GGAGAGGAUACUAUACAACCUACUACCCUCA | 0.11 ± 0.017 | 0.00508 ± 0.0022
52 | GGAGAGGAUACUAUAGCAACCUACUACCUCA | 0.129 ± 0.012 | 0.0429 ± 0.019
53 | GGAGACGAUACUAUAGAACGUACUACCUCA | 0.0134 ± 0.0023 | 0.00177 ± 0.0015
54 | GGAGUGGAUACUAUACAACGAACUACCUCA | 0.00366 ± 0.0017 | 0.00257 ± 0.0018
55 | GGAGUGGAUACUAUUCAACCUAGUACCUCA | 0.0485 ± 0.0085 | 0.00286 ± 0.0013
56 | GGAGACGAUACUAUACAACCACUACCUCA | 0.00914 ± 0.0038 | 0.00795 ± 0.0036
57 | GGAGUGGAUACUAUACAACGCUACUACCUCA | 0.0044 ± 0.0029 | 0.00636 ± 0.003
58 | GGAGACCUAACUAUACAACCUACUACCUGA | 0.108 ± 0.03 | 0.00393 ± 0.002
59 | GGAGACGAUACUAUACAACCUUCAACCUCA | 0.00736 ± 0.0019 | 0.00247 ± 0.0013
60 | GGAGUGGAUUCUAUACAACCUACUACCUGA | 0.0905 ± 0.012 | 0.00261 ± 0.002
61 | GGAGACGAUAGAAUACAACCUACUACCUCA | 0.137 ± 0.013 | 0.00812 ± 0.0043
62 | GGAGAGGAUACUUUACAACCUACUAGCUCA | 0.0731 ± 0.013 | 0.00183 ± 0.0016
63 | GGAGACCUAUCAUUACAACCUACUACCUCA | 0.0146 ± 0.0049 | 0.00563 ± 0.0035
64 | GGAGACCAUACUAUACAACCUAGCUACCUCA | 0.0804 ± 0.012 | 0.00373 ± 0.0029
65 | GGAGACGAAACUAUUCAACCUACUACCUCA | 0.198 ± 0.021 | 0.00439 ± 0.0036
